Where “and” joins values, the source holds several entries; their conditions need not be identical. Equal values may be shown once. Values without a mark were called inactive. Results filed as inconclusive are left out. Calls of active or inactive are those of the source. Unless noted, calls follow the shape of the dose curve; as a rule, active = well fitted curve in the direction sought with a large enough effect; inconclusive = small, poorly fitted or top-dose-only effect, or another doubt; inactive = no such curve, though single readings can be large; an effect the other way counts as inactive or inconclusive.
Key:
[1] = Cell Viability - Jurkat (AID 426;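 active = dose-dependent loss of cell ATP signal giving a full or clear fitted curve, ranked by lower potency value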; also: potency is read from the fitted curve at half-maximal effect); details: qHTS
Summary of the method: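 Jurkat (Clone E6-1) cells, 5000/well in complete medium, exposed to compounds for 40 hr at 37C; intracellular ATP measured by CellTiter-Glo luminescence after 20 min at room temperature. AC50 from Hill fits.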

[2] = Cell Viability - Hek293 (AID 427;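 active = compounds whose dose-response curve shows a full or clear partial loss of cell viability, called from curve shape rather than a numeric limit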;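 also: potency is read from the fitted curve at half-maximal effect; cells exposed to compound for 40 hours at 37 °C before reading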); details: qHTS
Summary of the method: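 Luminescent ATP content (CellTiter-Glo, 20 min at room temperature) was measured after a 40 hr, 37 °C compound exposure of HEK293 cells. AC50 values came from Hill-equation fits of qHTS concentration-response data normalized to DMSO and 100 uM tamoxifen.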

[3] = Cell Viability - NIH 3T3 (AID 541); details: NIH 3T3 cell viability, qHTS; activity change, negative = cytotoxicity: at 92.2 µM (top of the series); also: nearly all actives have a fitted effect of over 25% in size; also: potency is read from the fitted curve at half-maximal effect;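 as to activity change, negative = cytotoxicity: plate controls were DMSO alone for no effect and tamoxifen positive control for full effect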
Summary of the method: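 Mouse NIH 3T3 fibroblasts, 1000 cells/well, rested 5 hr at 37 °C, then exposed to compound for 40 hr at 37 °C in complete medium. Viability read as intracellular ATP by CellTiter-Glo luminescence; AC50 from Hill-equation fits of concentration-response data.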

[4] = Cell Viability - HUV-EC-C (AID 542); details: HUV-EC-C endothelial cell viability, qHTS; series mostly up to 92.2 µM; also: nearly all actives have a fitted effect of over 35% in size; also: potency is read from the fitted curve at half-maximal effect; as to activity change, negative = cytotoxicity: % is scaled to controls: 0 for no effect and ±100 for the full control effect
Summary of the method: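 HUV-EC-C human vascular endothelial cells, 1000/well, exposed to compound for 40 hr at 37 °C in complete medium. Intracellular ATP was read by CellTiter-Glo luminescence. AC50 came from Hill-equation fits of concentration-response data.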

[5] = Cell Viability - H-4-II-E (AID 543); details: H-4-II-E rat hepatoma viability; series mostly up to 92.2 µM; also: potency is read from the fitted curve at half-maximal effect; nearly all actives have a fitted effect of over 35% in size
Summary of the method: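 Rat hepatoma H-4-II-E cells, 1500 per well, treated 40 h at 37 °C in complete medium. Cellular ATP read by CellTiter-Glo luminescence; AC50 from Hill fits of concentration-response.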

[6] = Cell Viability - SH-SY5Y (AID 544); details: SH-SY5Y neuroblastoma cell viability; viability change, negative = cytotoxic: at 92.2 µM (top of the series); also: nearly all actives have a fitted effect of over 55% in size; also: potency is read from the fitted curve at half-maximal effect
Summary of the method: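 SH-SY5Y human neuroblastoma cells (1500/well) incubated 5 h, then compound-treated 40 h at 37 °C in complete medium. Viability read as intracellular ATP by CellTiter-Glo luminescence after 20 min; AC50 from Hill-equation fits of qHTS concentration-response.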

[7] = Cell Viability - Renal Proximal Tubule (AID 545); details: renal proximal tubule cells viability; activity change, negative = cytotoxicity: at 91.7 µM (top of the series) unless noted; also: nearly all actives have a fitted effect of over 40% in size; also: potency is read from the fitted curve at half-maximal effect
Summary of the method: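 Viability taken as intracellular ATP (CellTiter-Glo luminescence) after 40 hr, 37 °C compound treatment of primary proximal tubule cells from rat kidney, 1000 cells/well; Hill-equation fits of qHTS concentration-response data gave AC50.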

[8] = Cellular Toxicity (caspase-3) HUV-EC-C (AID 656); details: HUV-EC-C cells, caspase-3 activation (apoptosis), vehicle = 0, 100 µM tamoxifen = 100%; series mostly up to 92.2 µM
Summary of the method: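 Luminescent Caspase-Glo 3/7 readout after 16 h, 37 °C compound exposure of HUV-EC-C endothelial cells, 1000 per well, complete medium. AC50 derived by Hill fitting, with DMSO as baseline and 100 uM tamoxifen as full activation.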

[9] = Cellular Toxicity (caspase-3) MRC-5 (AID 659); details: MRC-5 cells, luminescence, normalized: DMSO 0%, 10 µM staurosporine 100%; series mostly up to 91.7 µM
Summary of the method: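 Concentration-dependent caspase 3/7 activation is measured in human normal lung fibroblasts (MRC-5) following 16-hour treatment. AC50 values come from standard Hill-equation modeling of luminescence normalized to DMSO and 10 uM staurosporine.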

[10] = Cellular Toxicity (caspase-3) Hek293 (AID 664); details: HEK293 caspase-3 activation, DMSO = 0%, 100 µM tamoxifen = 100%; at 92.2 µM (top of the series);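 also: cells exposed to compound for 16 h at 37 °C before readout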
Summary of the method: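 HEK293 cells in complete medium treated 16 h at 37 °C, then Caspase-Glo 3/7 luminescence read after 20 min at room temperature. Normalized to DMSO and 100 uM tamoxifen; AC50 from Hill fit of concentration-response.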

[11] = Cellular Toxicity (caspase-3) N2a (AID 665); details: N2a cells, luminescence, normalized: DMSO 0%, 10 µM staurosporine 100%; series mostly up to 92.2 µM;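 also: compound exposure lasted 16 h at 37 °C before readout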
Summary of the method: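 Mouse N2a neuroblastoma cells, 1500 per well, treated 16 h at 37 °C in complete medium; caspase-3/7 activity by Caspase-Glo luminescence after 1 h. Normalized to DMSO and 10 uM staurosporine; AC50 from Hill fits.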

[12] = Cellular Toxicity (caspase-3) NIH 3T3 (AID 666); details: NIH 3T3 caspase-3 activation, apoptosis/toxicity, 0% DMSO, 100% is 100 µM tamoxifen; series mostly up to 92.2 µM;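 also: caspase signal read after 16 h compound exposure; 0% = DMSO basal and 100% = 100 µM tamoxifen stimulation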
Summary of the method: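 Mouse NIH 3T3 fibroblasts (1000/well) treated 16 h at 37 C; caspase-3/7 activity measured by Caspase-Glo 3/7 luminescence after 20 min. Normalized to DMSO and 100 uM tamoxifen; AC50 from Hill fits.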

[13] = Cell Viability - LYMP1-003 - Assay at 24 hr (AID 963); details: LYMP1-003 lymphoblastoid cell viability; series mostly up to 92.2 µM; also: potency is read from the fitted curve at half-maximal effect;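 as to viability change, negative = cytotoxic: plate controls were DMSO only for no effect and tetraoctylammonium bromide positive control for full effect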
Summary of the method: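 Human lymphoblastoid LYMP1-003 cells, 2500/well, treated 24 h at 37 C in complete medium. Viability read as intracellular ATP by CellTiter-Glo luminescence after 30 min at room temperature; AC50 from Hill-equation fits of qHTS concentration-response.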

[14] = Cell Viability - LYMP2-019 (AID 973); details: LYMP2-019 lymphoblastoid cell line viability; series mostly up to 92.2 µM; also: potency is read from the fitted curve at half-maximal effect; nearly all actives have a fitted effect of over 55% in size
Summary of the method: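 Human lymphoblastoid LYMP2-019 cells (2500/well) preincubated 5 h at 37 C, then treated 24 h at 37 C in complete medium. Viability by CellTiter-Glo ATP luminescence after 30 min at room temperature; AC50 from Hill fits.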

[15] = Cell Viability - LYMP2-018 (AID 985); details: LYMP2-018 lymphoblastoid cells, viability (qHTS); series mostly up to 92.2 µM;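 also: compound exposure lasted 24 hr at 37 °C; nearly all actives have a fitted effect of over 50% in size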; also: potency is read from the fitted curve at half-maximal effect;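 as to activity change, negative = cytotoxicity: plate controls were DMSO only for no effect and tetraoctylammonium bromide at 92 µM for full effect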
Summary of the method: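 Human lymphoblastoid LYMP2-018 cells, 2500/well, settled 5 hr at 37 C then exposed to compound 24 hr at 37 C; intracellular ATP measured by CellTiter-Glo luminescence. AC50 from Hill-equation concentration-response fits.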

[16] = target: Tumor necrosis factor (Homo sapiens) (UniProt P01375); test: qHTS assay to identify small molecules that stimulate Tumor Necrosis Factor-alpha (TNF-alpha) secretion (AID 651757; active = well fitted curve in the direction sought with a large enough effect in the signal ratio; the % refers to the signal ratio; also: 0% is about no effect); details: Human cells, HTRF 665/615 ratio; series mostly up to 92.2 µM
Summary of the method: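 THP-1 cells (3000/well) exposed to compounds 17 hrs at 37 C. Secreted TNF-alpha detected by HTRF with cryptate- and XL665-labeled anti-TNF-alpha antibodies after 3 hr at room temperature.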

[17] = target: Peroxisome proliferator-activated receptor alpha (Homo sapiens) (UniProt Q07869); test: qHTS assay for small molecule agonists of the peroxisome proliferator-activated receptor alpha (PPARalpha) signaling pathway (AID 651778); details: PathHunter PPARalpha complementation, chemiluminescence, 6 h; max response: hits give high values; also: % of control where 0% means no effect
Summary of the method: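 Chemiluminescence from complemented enzyme reported PPARalpha activation in cells after 6 hr of compound treatment at 37 C. The detection reagent was incubated for 60 min at room temperature, and compounds were scored as agonists.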

[18] = qHTS assay for cell viability of HEK293 cells (AID 743288); details: ATP luminescence (CellTiter-Glo), 18 h; max response: hits give low values; also: nearly all actives have a fitted effect of over 50% in size; also: potency is read from the fitted curve at half-maximal effect; as to max response: % is scaled to controls: 0 for no effect and ±100 for the full control effect
Summary of the method: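 Total intracellular ATP, measured with a luciferase-coupled reagent, indicates the number of viable HEK293 cells. Exposure to test chemicals lasts 18 h at 37 C in 1,536-well format at 2,000 cells/well.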

[19] = Cell Viability - SK-N-SH (AID 435; calls by dose curve; also: potency is read from the fitted curve at half-maximal effect); details: SK-N-SH neuroblastoma cell viability qHTS
Summary of the method: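 qHTS cytotoxicity: CellTiter-Glo ATP luminescence after 40 h compound exposure of human neuroblastoma SK-N-SH cells at 37 °C. AC50 derived by Hill-equation fitting, with DMSO as basal and 100 uM tamoxifen as full inhibition.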

[20] = Cell Viability - Mesenchymal (AID 546); details: mesenchymal cells viability, qHTS; activity change, negative = cytotoxicity: at 91.7 µM (top of the series);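 also: cells exposed to compound for 40 hours before reading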; also: potency is read from the fitted curve at half-maximal effect
Summary of the method: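 AC50 values reflect the drop in intracellular ATP in a human kidney mesenchymal line derived from normal glomeruli. Treatment lasts 40 hr at 37 °C in complete medium, and the signal comes from CellTiter-Glo luminescence.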

Peroxisome proliferator-activated receptor alpha (Homo sapiens), sequence (Q07869 whole entry, looked up): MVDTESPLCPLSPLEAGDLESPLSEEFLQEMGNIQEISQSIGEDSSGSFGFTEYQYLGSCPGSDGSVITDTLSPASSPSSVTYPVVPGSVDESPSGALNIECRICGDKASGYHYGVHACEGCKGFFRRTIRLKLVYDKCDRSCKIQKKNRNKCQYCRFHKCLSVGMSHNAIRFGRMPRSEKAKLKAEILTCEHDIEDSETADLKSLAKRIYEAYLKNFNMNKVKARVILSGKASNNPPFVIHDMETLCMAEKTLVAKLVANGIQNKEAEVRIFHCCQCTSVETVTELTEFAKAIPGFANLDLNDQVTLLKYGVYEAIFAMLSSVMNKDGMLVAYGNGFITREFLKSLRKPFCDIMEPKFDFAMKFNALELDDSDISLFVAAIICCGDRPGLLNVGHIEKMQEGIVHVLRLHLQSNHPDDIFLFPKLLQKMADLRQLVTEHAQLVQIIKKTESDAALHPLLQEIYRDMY
Tumor necrosis factor (Homo sapiens), sequence (P01375 whole entry, looked up): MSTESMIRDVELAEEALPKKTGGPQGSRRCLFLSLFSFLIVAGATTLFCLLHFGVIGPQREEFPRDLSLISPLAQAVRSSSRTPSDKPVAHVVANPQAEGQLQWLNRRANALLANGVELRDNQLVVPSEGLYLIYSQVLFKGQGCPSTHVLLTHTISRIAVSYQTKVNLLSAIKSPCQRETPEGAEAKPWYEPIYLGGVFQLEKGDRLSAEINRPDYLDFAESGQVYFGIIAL

For `O=[N+]([O-])C(Br)Br`, the Potency [1] was 24.4 µM (active), the Potency [2] was > 92 µM and the Potency [3] was 31.6 µM (active). The Potency [4] was “inactive”, the Potency [5] was 31.6 µM (active) and the viability change, negative = cytotoxic [6] was -98.3% (active). The Potency [7] was “inactive”, the outcome [8] was “inactive” and the outcome [9] was “inactive”. The caspase-3 activation [10] was -9.23%, the outcome [11] was “inactive” and the outcome [12] was “inactive”. The Potency [13] was “inactive”, the Potency [14] was 10 µM (active) and the Potency [15] was 12.6 µM (active). The Potency [16] was “inactive”, the max response [17] was -3.58% and the max response [18] was -25.4%.

With `CN(C)c1ccc(N=O)cc1` the Potency [1] was 2.5 µM (active), the Potency [2] was 47.4 µM (active) and the Potency [19] was 7.28 µM (active). The Potency [3] was 12.6 µM (active), the Potency [4] was “inactive” and the Potency [5] was 6.31 µM (active). For the same compound, the Potency [6] was 1.26 µM (active), the Potency [7] was 15.8 µM (active) and the Potency [20] was 31.6 µM (active). The outcome [8] was “inactive”, the outcome [9] was “inactive” and the caspase-3 activation [10] was 9.09%. The outcome [11] was “inactive”, the outcome [12] was “inactive” and the Potency [13] was 7.94 µM (active). The Potency [14] was 1 µM (active), the Potency [15] was 1.26 µM (active) and the max response [17] was -3.57%. For the same compound, the Potency [18] was 39.8 µM (active).

For `C(=NC1CCCCC1)=NC1CCCCC1`, the Potency [3] was 1 µM (active), the Potency [4] was “inactive” and the Potency [5] was 1.26 µM (active). For the same compound, the Potency [6] was “inactive”, the Potency [7] was “inactive” and the Potency [20] was “inactive”. For the same compound, the outcome [8] was “inactive”, the outcome [9] was “inactive” and the outcome [11] was “inactive”. For the same compound, the outcome [12] was “inactive”, the Potency [13] was “inactive” and the Potency [16] was “inactive”. The max response [17] was -9.68% and -4.28%.

For `[Cd+2].[Cl-].[Cl-]`, the Potency [2] was 51.2 µM (active), the activity change, negative = cytotoxicity [3] was -132% (active) and the Potency [4] was “inactive”. For the same compound, the Potency [5] was 1.26 µM (active), the Potency [7] was 12.6 µM (active) and the outcome [8] was “inactive”. For the same compound, the outcome [9] was “inactive”, the caspase-3 activation [10] was 1.43% and the outcome [11] was “inactive”. For the same compound, the outcome [12] was “inactive”, the Potency [15] was “inactive” and the Potency [16] was “inactive”. It also gave a max response [17] of -8.85%.

With `[CH3][Hg][Cl]` the Potency [1] was 1.49 µM (active), the Potency [2] was 33.3 µM (active) and the Potency [19] was 17.4 µM (active). The Potency [3] was 0.0316 µM (active), the Potency [4] was 15.8 µM (active) and the Potency [5] was 5.01 µM (active). The Potency [6] was 2.51 µM (active), the activity change, negative = cytotoxicity [7] was -104% (active) and the Potency [20] was 6.31 µM (active). For the same compound, the outcome [8] was “inactive”, the outcome [9] was “inactive” and the caspase-3 activation [10] was -9.46%. The outcome [11] was “inactive”, the Potency [13] was 50.1 µM (active) and the Potency [14] was 5.01 µM (active). The Potency [15] was 3.16 µM (active), the Potency [16] was “inactive” and the max response [17] was -12.7%. The Potency [18] was 39.8 µM (active).

For `Cc1ccc(O)cc1C`, the Potency [1] was > 92 µM, the Potency [2] was > 92 µM and the Potency [19] was > 92 µM. For the same compound, the max response [18] was 6.02%.
